Measurements published in PubChem BioAssay (Tox21).
Values joined by “and” are separate entries in the source; they are usually repeats but may differ in a detail not shown here. Equal values may be shown once. Inconclusive results are not listed. Entries that show only a call come without a potency. Some structures have more than one record in an assay (separate samples or runs), and their calls can disagree. Active and inactive are the calls of the source. Unless noted, calls come from the whole dose curve; as a rule, active = well fitted curve in the direction sought with a large enough effect in the repeat runs; inconclusive = weak or mixed curves; inactive = no such curve, though single readings can be large; an effect the other way counts as inactive or inconclusive.

Key:
[1] = qHTS assay to identify small molecule agonists of the estrogen receptor alpha (ER-alpha) signaling pathway in the presence of an antagonist - cell viability counter screen (AID 1259386);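 note: cells exposed to compounds for 22 h at 37 °C before the viability read; nearly all actives have a fitted effect of over 30% in size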; note: potency is the fitted concentration of half-maximal effect
Outline: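 Viability counter screen using VM7Luc4E2 (full-length ER-alpha, four ERE-luciferase). The cells were treated with compounds alongside ICI-182,780 10.0nM for 22hr, and live-cell protease fluorescence was quantified with CellTiter-Fluor.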

[2] = qHTS assay to identify small molecule antagonists of the progesterone receptor (PR) signaling pathway - cell viability counter screen (AID 1346798); note: series mostly up to about 92 µM; nearly all actives have a fitted effect of over 50% in size
Outline: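 PR-UAS-bla HEK293T cells in medium with 2% charcoal-stripped FBS were treated with compounds plus R5020 for 16 hr at 37C. Cell viability was then read by CellTiter-Glo luminescence after 30 min at room temperature in the same wells.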

[3] = qHTS assay to identify small molecule agonists of the progesterone receptor (PR) signaling pathway - cell viability counter screen (AID 1346799; calls by dose curve; note: nearly all actives have a fitted effect of over 45% in size)
Outline: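 PR-UAS-bla HEK293T cells, 3,000 per well in medium with 2% charcoal-stripped FBS, were preincubated 6 hr at 37C, then exposed to compounds for 16 hr; viability was read as CellTiter-Glo luminescence after 30 min at room temperature.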

[4] = qHTS assay to identify small molecule antagonists of the TGF-beta/Smad signaling pathway - cell viability counter screen (AID 1346824); note: nearly all actives have a fitted effect of over 50% in size
Outline: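 SBE-bla HEK 293T cells were plated overnight at 37 C, then given compounds in DMSO plus TGF-beta1 (added as 0.25 ng/mL solution) for 5 hr. After the bla read, CellTiter-Glo was added to the same wells and luminescence read after 30 min at room temperature.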

[5] = qHTS assay to identify small molecule agonists of the TGF-beta/Smad signaling pathway - cell viability counter screen (AID 1346829); note: top concentration of the series differs between compounds; nearly all actives have a fitted effect of over 45% in size
Outline: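 SBE-bla HEK 293T cells plated overnight, compound exposure 5 hr at 37 C. Viability read in the same wells by CellTiter-Glo luminescence after 30 min at room temperature, following the beta-lactamase read.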

[6] = qHTS assay to identify small molecule agonists of the TGF-beta/Smad signaling pathway (AID 1346859; active = well fitted activation curve with a large enough effect in the signal ratio in the repeat runs, not every such curve was filed as active; the % refers to the signal ratio; note: series mostly up to about 77 µM)
Outline: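 HEK 293T cells stably carrying a beta-lactamase reporter driven by the Smad binding element were seeded overnight, exposed to DMSO-dissolved compounds for 5 hr at 37 C, 5% CO2, then loaded with FRET substrate for 2 hr at room temperature.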

[7] = biological target: Thyrotropin-releasing hormone receptor (Homo sapiens) (UniProt P34981); assay: qHTS assay to identify small molecule antagonists of the thyrotropin-releasing hormone receptor (TRHR) signaling pathway (AID 1346877; active = well fitted inhibition curve with a large enough effect in the repeat runs, not every such curve was filed as active; note: series mostly up to about 51 µM)
Outline: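 Following an 18 h incubation at 37 °C and a 2 h calcium dye load, TRHR-HEK293 cells were exposed to compound (5 min, room temperature) and challenged with TRH, 1 nM final.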

[8] = biological target: Thyrotropin-releasing hormone receptor (Homo sapiens) (UniProt P34981); assay: qHTS assay to identify small molecule agonists of the thyrotropin-releasing hormone receptor (TRHR) signaling pathway (AID 1346891; calls by dose curve; note: series mostly up to about 58 µM)
Outline: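 TRHR-expressing HEK293 cells were plated 18 h at 37 °C/5% CO2, loaded with calcium dye 2 h at 37 °C, then given compound in DMSO; fluorescence was read kinetically for 3 min at 1 s intervals.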

[9] = Human pregnane X receptor (PXR) small molecule agonists, qHTS cell viability counter screen (AID 1346977); note: nearly all actives have a fitted effect of over 50% in size; note: potency is the fitted concentration of half-maximal effect
Outline: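 PXR-Luc HepG2 cells in medium with 5% charcoal-stripped FBS were pre-incubated 5hr, then exposed to compounds for 24hr at 37C. Viability was read in the same wells by CellTiter-Fluor fluorescence, reagent added after 23hr with a 1hr incubation.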

[10] = Caspase-3/7 induction in HepG2 cells by small molecules, qHTS assay (AID 1346978); note: nearly all actives have a fitted effect of over 15% in size
Outline: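 Wild-type HepG2 cells (2,000/well) were settled 5 h at 37 C, 5% CO2, then exposed to compounds in DMSO for 17 h. Caspase-3/7 activity was read by luminescence 30 min after adding Caspase-Glo 3/7 reagent at room temperature.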

[11] = Caspase-3/7 induction in CHO-K1 cells by small molecules, qHTS cell viability counter screen (AID 1346979); note: nearly all actives have a fitted effect of over 35% in size; note: potency is the fitted concentration of half-maximal effect
Outline: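 Wild-type CHO-K1 cells were seeded at 1,500 per well, rested 5hr at 37 C, then exposed to compounds in DMSO. After 16hr, CellTiter-Fluor reagent was added and fluorescence read 1hr later as the viability measure.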

[12] = Caspase-3/7 induction in CHO-K1 cells by small molecules, qHTS assay (AID 1346980); note: nearly all actives have a fitted effect of over 15% in size
Outline: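 Wild-type cells were seeded at 1,500 per well and settled 5 hr at 37 C, 5% CO2, then exposed to DMSO-dissolved compounds for 17 hr. Caspase-Glo 3/7 reagent was added, and luminescence was read after 30min at room temperature.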

[13] = Caspase-3/7 induction in HepG2 cells by small molecules, qHTS cell viability counter screen (AID 1346981); note: nearly all actives have a fitted effect of over 30% in size; note: potency is the fitted concentration of half-maximal effect
Outline: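 Viability determined by CellTiter-Fluor fluorescence in HepG2 wells also used for the luminescent Caspase-Glo 3/7 read. Compounds were present for 16 hr at 37 C, 5% CO2 before reagent addition.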

[14] = biological target: Acetylcholinesterase (Homo sapiens) (UniProt P22303); assay: Acetylcholinesterase (AChE) small molecule antagonists: colormetric cell-based qHTS assay (AID 1347395; calls by dose curve; note: nearly all actives have a fitted effect of over 30% in size; note: potency is the fitted concentration of half-maximal effect)
Outline: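 SH-SY5Y cells, plated overnight at 37 C, were exposed to compounds for 30 min at 37 C and 5% CO2. Acetylthiocholine plus DTNB was then added, and thiocholine from endogenous AChE was quantified colorimetrically after 90 min at 37 C.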

[15] = biological target: Progesterone receptor (Homo sapiens) (UniProt P06401); assay: qHTS assay to identify small molecule antagonists of the progesterone receptor (PR) signaling pathway (AID 1346795; active = well fitted inhibition curve with a large enough effect in the signal ratio in the repeat runs, not every such curve was filed as active; the % refers to the signal ratio; note: potency is the fitted concentration of half-maximal effect)
Outline: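 PR-UAS-bla HEK293T cells carrying a UAS-driven beta-lactamase reporter were plated in medium with 2% charcoal-stripped FBS and rested 6 hr at 37C. Compounds were added with 1 nM R5020 (final) for 16 hr, then FRET substrate loaded 2 hr at room temperature.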

[16] = biological target: Nuclear receptor subfamily 1 group I member 2 (Homo sapiens) (UniProt O75469); assay: Human pregnane X receptor (PXR) small molecule agonists, qHTS assay (AID 1346982); note: nearly all actives have a fitted effect of over 35% in size; note: potency is the fitted concentration of half-maximal effect
Outline: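 Compound-induced hPXR transactivation of a CYP3A4 luciferase reporter was scored in HepG2 PXR-Luc cells over 24 hr at 37 C, 5% CO2, by luminescence.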

[17] = biological target: Progesterone receptor (Homo sapiens) (UniProt P06401); assay: qHTS assay to identify small molecule agonists of the progesterone receptor (PR) signaling pathway (AID 1346784; calls by dose curve; note: nearly all actives have a fitted effect of over 30% in size)
Outline: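 PR-UAS-bla HEK 293T cells carrying a UAS-driven beta-lactamase reporter were seeded in medium with 2% charcoal-stripped FBS, preincubated 6 hr at 37C, then exposed to compounds in DMSO for 16 hr; agonism was read by LiveBLAzer B/G FRET fluorescence.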

[18] = biological target: Nuclear receptor subfamily 1 group I member 2 (Rattus norvegicus) (UniProt Q9R1A7); assay: Rat pregnane X receptor (rPXR) activation by small molecules, qHTS assay (AID 1346983); settings: rPXR luciferase reporter cells, One-Glo luminescence, 24 h; stronger effect = higher value; note: nearly all actives have a fitted effect of over 20% in size
Outline: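 Cell-based rPXR luciferase reporter assay, 2,000 cells per well, rested 5hr at 37 C before compound addition in DMSO, then 24 hr at 37 C. One-Glo reagent was added and luminescence read after 30 min at room temperature.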

[19] = biological target: Nuclear receptor subfamily 1 group I member 2 (Homo sapiens) (UniProt O75469); assay: CYP3A4 induction through human pregnane X receptor (PXR) by small molecules, qHTS assay (AID 1346984); note: nearly all actives have a fitted effect of over 40% in size
Outline: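 Readings come from a luciferase reporter: DPX-2 cells, which are HepG2 cotransfected with PXR and a CYP3A4-promoter construct, were exposed to test compounds for 24 h at 37C before One-Glo detection.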

[20] = biological target: Nuclear receptor subfamily 1 group I member 2 (Homo sapiens) (UniProt O75469); assay: Human pregnane X receptor (PXR) activation by small molecules, qHTS assay (AID 1346985); note: nearly all actives have a fitted effect of over 40% in size
Outline: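 DPX-2 cells (HepG2 co-transfected with a PXR response element and a CYP3A4-promoter luciferase construct) were seeded at 2,000 per well, rested 5 hr at 37C, then exposed to DMSO-dissolved compounds for 24 hr. Activation was read as luciferase luminescence.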

Chain of Progesterone receptor (Homo sapiens) (P06401 whole entry, looked up): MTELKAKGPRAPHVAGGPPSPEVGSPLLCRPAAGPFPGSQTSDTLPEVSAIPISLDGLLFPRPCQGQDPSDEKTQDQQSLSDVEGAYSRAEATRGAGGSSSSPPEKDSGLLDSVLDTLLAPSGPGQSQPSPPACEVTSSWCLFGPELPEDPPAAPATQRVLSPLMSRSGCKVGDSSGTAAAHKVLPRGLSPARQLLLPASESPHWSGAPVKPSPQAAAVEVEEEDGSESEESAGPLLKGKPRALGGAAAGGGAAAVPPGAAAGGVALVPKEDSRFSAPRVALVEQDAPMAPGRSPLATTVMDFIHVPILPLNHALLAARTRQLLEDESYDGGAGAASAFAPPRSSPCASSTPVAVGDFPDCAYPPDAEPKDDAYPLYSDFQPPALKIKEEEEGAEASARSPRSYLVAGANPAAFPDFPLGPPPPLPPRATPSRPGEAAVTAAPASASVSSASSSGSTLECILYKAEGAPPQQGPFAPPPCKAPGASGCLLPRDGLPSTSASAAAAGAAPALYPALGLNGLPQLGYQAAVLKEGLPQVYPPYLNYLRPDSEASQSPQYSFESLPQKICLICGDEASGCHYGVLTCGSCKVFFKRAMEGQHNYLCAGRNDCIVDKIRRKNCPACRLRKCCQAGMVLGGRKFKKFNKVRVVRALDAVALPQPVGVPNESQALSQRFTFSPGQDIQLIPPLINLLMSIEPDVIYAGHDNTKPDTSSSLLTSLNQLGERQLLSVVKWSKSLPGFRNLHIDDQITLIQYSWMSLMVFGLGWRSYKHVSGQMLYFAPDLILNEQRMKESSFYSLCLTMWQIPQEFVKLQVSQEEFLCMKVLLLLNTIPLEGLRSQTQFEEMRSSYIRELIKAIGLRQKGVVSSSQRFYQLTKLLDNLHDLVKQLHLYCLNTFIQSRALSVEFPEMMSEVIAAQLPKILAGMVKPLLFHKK
Chain of Thyrotropin-releasing hormone receptor (Homo sapiens) (P34981 whole entry, looked up): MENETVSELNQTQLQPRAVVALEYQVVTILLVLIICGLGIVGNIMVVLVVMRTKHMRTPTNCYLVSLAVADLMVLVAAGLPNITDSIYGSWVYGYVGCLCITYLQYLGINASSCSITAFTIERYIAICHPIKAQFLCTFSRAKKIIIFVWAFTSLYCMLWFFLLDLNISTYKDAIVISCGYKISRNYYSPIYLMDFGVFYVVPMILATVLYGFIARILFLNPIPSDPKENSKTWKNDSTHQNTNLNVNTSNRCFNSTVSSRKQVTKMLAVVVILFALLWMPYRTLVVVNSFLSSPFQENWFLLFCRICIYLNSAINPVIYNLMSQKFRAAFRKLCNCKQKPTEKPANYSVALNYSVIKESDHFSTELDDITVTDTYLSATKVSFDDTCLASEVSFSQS
Chain of Acetylcholinesterase (Homo sapiens) (P22303 whole entry, looked up): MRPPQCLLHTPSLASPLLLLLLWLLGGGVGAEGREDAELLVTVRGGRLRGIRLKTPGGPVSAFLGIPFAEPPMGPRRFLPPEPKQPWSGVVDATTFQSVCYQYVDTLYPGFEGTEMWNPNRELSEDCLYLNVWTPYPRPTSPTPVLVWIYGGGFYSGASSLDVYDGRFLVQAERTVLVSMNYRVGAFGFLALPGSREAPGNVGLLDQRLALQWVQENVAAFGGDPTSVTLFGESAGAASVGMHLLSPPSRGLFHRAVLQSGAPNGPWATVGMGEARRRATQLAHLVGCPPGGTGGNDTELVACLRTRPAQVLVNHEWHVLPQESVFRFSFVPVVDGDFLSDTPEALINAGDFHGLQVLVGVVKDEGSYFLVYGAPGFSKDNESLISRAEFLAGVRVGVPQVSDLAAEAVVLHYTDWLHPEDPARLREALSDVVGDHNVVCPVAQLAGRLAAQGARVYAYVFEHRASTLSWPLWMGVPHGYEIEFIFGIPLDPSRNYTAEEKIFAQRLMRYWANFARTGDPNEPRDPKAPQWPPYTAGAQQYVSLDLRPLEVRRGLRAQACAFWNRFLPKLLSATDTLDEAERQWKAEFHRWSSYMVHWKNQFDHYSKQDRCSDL
Chain of Nuclear receptor subfamily 1 group I member 2 (Homo sapiens) (O75469 whole entry, looked up): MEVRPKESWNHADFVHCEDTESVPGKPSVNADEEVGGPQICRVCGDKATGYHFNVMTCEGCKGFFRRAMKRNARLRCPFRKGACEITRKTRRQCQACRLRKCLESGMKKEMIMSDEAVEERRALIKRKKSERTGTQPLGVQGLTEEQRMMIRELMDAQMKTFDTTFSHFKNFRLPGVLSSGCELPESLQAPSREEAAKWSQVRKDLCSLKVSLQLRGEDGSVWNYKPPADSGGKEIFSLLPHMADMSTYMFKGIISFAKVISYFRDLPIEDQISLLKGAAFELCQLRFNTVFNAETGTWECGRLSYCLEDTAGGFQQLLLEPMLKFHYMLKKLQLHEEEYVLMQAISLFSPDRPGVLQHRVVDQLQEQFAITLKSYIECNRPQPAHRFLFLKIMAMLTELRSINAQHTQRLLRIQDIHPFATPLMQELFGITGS
Chain of Nuclear receptor subfamily 1 group I member 2 (Rattus norvegicus) (Q9R1A7 whole entry, looked up): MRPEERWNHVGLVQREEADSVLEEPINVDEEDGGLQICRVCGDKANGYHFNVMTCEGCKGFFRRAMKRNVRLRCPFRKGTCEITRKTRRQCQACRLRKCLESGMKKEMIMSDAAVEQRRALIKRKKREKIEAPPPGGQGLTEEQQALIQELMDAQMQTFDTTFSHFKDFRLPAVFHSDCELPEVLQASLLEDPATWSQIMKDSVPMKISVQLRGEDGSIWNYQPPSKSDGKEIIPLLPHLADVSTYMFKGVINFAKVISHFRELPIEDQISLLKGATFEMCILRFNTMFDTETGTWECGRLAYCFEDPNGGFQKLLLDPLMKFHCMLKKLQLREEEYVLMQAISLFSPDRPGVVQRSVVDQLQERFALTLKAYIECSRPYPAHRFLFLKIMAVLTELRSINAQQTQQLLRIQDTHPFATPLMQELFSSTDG

Row | SMILES | Potency [1] | Potency [2] | Potency [3] | outcome [4] | Potency [5] | outcome [6] | Potency [7] | outcome [8] | Potency [9] | outcome [10] | Potency [11] | outcome [12] | Potency [13] | Potency [14] | Potency [15] | Potency [16] | Potency [17] | max activation [18] | Potency [19] | Potency [20]
1 | CNC(=O)O/N=C(/CSC)C(C)(C)C | inactive | inactive | inactive | inactive | inactive | inactive | inactive | inactive | inactive | inactive | inactive | inactive | inactive | 1.59 µM (active) |  |  |  |  |  | 
2 | CCN(CC)C1CCCCC1 | inactive | inactive |  | inactive | inactive | inactive | inactive | inactive |  | inactive | inactive | inactive | inactive | inactive | inactive | inactive |  |  |  | 
3 | Cl/C=C/CCl | inactive | inactive | inactive | inactive | inactive |  |  |  | inactive |  |  | inactive | inactive | inactive |  | inactive |  |  |  | 
4 | C[C@H]1CCCC(=O)CCC/C=C/c2cc(O)cc(O)c2C(=O)O1 | 46.8 µM (active) and inactive |  |  | inactive | inactive | inactive | inactive | inactive | 52.5 µM (active) | inactive | 46.8 µM (active) and 22.4 µM (active) | inactive | 46.8 µM (active) and 22.4 µM (active) | inactive | 5.02 µM (active) |  |  |  |  | 
5 | CCCC[N+](=O)[O-] |  | inactive | inactive | inactive | inactive | inactive | inactive | inactive | inactive |  | inactive | inactive | inactive | inactive | inactive | inactive | inactive |  |  | 
6 | CCN[C@@H](C)Cc1ccccc1 | inactive |  | inactive | inactive | inactive | inactive | inactive | inactive | inactive | inactive | inactive | inactive | inactive | inactive | inactive | inactive |  |  |  | 
7 | CC[C@@H](CO)NC(=O)[C@@H]1C=C2c3cccc4[nH]cc(c34)C[C@H]2N(C)C1 | inactive | inactive |  | inactive | inactive | inactive | inactive | inactive |  | inactive | inactive | inactive | inactive | 17.4 µM (active) | inactive | inactive |  |  |  | 
8 | COC(=O)[C@@H](N)CCCN/C(N)=N/[N+](=O)[O-] | inactive |  | inactive | inactive | inactive | inactive | inactive | inactive | inactive | inactive | inactive | inactive | inactive | inactive | inactive |  |  | 0.511% (inactive) |  | 
9 | CC(C)(N)Cc1ccccc1Cl | inactive |  |  | inactive | inactive | inactive | inactive | inactive | inactive | inactive | inactive | inactive | inactive | inactive | inactive | inactive |  |  |  | 
10 | c1cncc([C@@H]2CCCCN2)c1 |  | inactive | inactive | inactive | inactive | inactive | inactive | inactive | inactive | inactive |  | inactive | inactive | inactive | inactive | 21.7 µM (active) | inactive |  |  | 
11 | COc1cc(CC(C)N)cc(OC)c1OC (configuration not stated) | inactive |  | inactive | inactive | inactive | inactive | inactive | inactive | inactive | inactive | inactive | inactive | inactive | inactive | inactive | inactive |  |  |  | 
12 | O=C(O)C(Cl)Br (configuration not stated) |  | inactive | inactive | inactive | inactive | inactive | inactive | inactive | inactive | inactive |  | inactive | inactive | inactive | inactive | inactive | inactive |  |  | 
13 | C=CC=O |  | inactive | inactive | inactive | inactive | inactive | inactive | inactive | inactive | inactive | inactive | inactive | inactive | inactive | inactive | inactive | inactive |  |  | 
14 | CC(C)N(Cc1ccccc1)C(=O)C(C)(C)C | inactive | inactive |  | inactive | inactive | inactive | inactive | inactive | inactive |  | inactive | inactive | inactive | inactive | inactive | inactive |  |  |  | 
15 | CCN(CC)CCOC(=O)C(O)(c1ccccc1)c1ccccc1 | inactive |  | inactive | inactive | inactive | inactive | inactive | inactive | inactive |  |  | inactive | inactive | inactive | inactive | inactive |  | -2.47% (inactive) | inactive | inactive
16 | CC[C@H](N)c1ccccc1 | inactive | inactive | inactive | inactive | inactive | inactive |  |  |  | inactive | inactive | inactive | inactive | inactive | inactive |  |  |  |  | 
17 | Clc1nc(Cl)nc(Nc2ccccc2Cl)n1 |  | inactive | inactive | inactive | inactive | inactive | inactive | inactive | inactive | inactive | inactive | inactive | inactive | inactive | inactive |  | inactive |  |  | 
18 | CCOC(=O)C(SP(=S)(OC)OC)c1ccccc1 (configuration not stated) | inactive | inactive | inactive | inactive | inactive |  | inactive | inactive |  | inactive | inactive | inactive | inactive | 31.7 µM (active) | 48.6 µM (active) |  |  |  |  | 
19 | CCNP(=S)(OC)O/C(C)=C/C(=O)OC(C)C (configuration not stated) | inactive | inactive | inactive |  | inactive | inactive | inactive | inactive |  | inactive | inactive | inactive | inactive |  |  | 9.69 µM (active) |  |  |  | 
